# Laboratory results published in paper PMC11574364.
# Legend:
# Assay in all cases: protein domain microarray probed with biotinylated miRNA; Domain array: 20 mM Tris-HCl pH 7.4, 200 mM KCl, 0.2 mM EDTA, 0.05% NP40, 2 ug/ul heparin, overnight 4 C. ORF array: PBS pH 7.0 with RNase inhibitor, 100 ng RNA; high values mean tight binding
# Settings in all cases: ssRNA
# Musashi-1 = Musashi-1 (Homo sapiens, UniProt O43347)
# FIR = FIR (Homo sapiens, UniProt Q9UHX1)
# HNRNPCP5 = HNRNPCP5 (Homo sapiens, UniProt B2RXH8)
# HNRNPCP5, sequence (B2RXH8 1-110): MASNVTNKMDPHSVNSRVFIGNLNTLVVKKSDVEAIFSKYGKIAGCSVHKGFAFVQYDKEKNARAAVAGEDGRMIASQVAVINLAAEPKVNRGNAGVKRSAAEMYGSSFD
# hnRNP-F = molecular target: T1, hnRNP-F (Homo sapiens, UniProt P52597)
# T1 sequence: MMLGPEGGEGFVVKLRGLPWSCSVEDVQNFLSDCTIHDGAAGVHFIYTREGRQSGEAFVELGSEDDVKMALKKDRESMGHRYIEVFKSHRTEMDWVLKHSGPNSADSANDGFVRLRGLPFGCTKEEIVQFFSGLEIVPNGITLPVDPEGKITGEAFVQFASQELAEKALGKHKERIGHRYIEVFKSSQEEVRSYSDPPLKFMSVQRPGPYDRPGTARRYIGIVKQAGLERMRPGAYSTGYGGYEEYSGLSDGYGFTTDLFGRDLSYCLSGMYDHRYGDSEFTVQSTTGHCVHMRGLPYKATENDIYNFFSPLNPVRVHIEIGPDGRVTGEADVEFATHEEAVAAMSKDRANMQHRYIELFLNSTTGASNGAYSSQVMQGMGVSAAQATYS
# IGF2BP1 = IGF2BP1 (Homo sapiens, UniProt Q9NZI8)
# IGF2BP1, sequence (Q9NZI8 1-176): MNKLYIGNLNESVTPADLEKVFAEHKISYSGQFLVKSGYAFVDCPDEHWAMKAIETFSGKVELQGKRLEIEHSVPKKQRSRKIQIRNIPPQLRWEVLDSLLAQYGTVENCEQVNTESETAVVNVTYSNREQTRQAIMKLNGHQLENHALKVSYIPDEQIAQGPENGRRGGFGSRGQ
# GRSF1 = molecular target: T2, GRSF1 (Homo sapiens, UniProt Q12849)
# T2 sequence: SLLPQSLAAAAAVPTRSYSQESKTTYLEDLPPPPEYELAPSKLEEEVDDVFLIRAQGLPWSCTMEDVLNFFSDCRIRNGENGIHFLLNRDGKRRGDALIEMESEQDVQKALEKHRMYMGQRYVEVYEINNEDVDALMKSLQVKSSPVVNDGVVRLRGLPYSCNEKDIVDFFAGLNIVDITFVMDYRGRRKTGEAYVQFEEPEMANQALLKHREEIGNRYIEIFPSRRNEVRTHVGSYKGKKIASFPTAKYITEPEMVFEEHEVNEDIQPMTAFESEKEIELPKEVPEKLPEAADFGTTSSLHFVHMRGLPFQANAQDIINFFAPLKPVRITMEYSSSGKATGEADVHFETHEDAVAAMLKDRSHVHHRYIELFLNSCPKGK
# hnRNP-I(3-4) = hnRNP-I(3-4) (Homo sapiens, UniProt P26599)
# hnRNP-I(3-4), sequence (P26599 346-557): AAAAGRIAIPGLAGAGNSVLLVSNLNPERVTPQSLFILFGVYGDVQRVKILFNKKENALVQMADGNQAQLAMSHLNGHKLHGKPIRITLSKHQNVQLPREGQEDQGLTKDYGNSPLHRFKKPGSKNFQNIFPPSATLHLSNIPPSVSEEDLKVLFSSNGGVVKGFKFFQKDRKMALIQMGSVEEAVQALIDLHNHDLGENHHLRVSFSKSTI
# ENOX2 = molecular target: T3, ENOX2 (Homo sapiens, UniProt Q16206)
# T3 sequence: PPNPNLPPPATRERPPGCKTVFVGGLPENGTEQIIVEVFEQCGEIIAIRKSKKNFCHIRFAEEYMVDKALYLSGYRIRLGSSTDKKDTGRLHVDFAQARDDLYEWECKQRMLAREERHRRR
# TAT-SF1 = molecular target: T4, TAT-SF1 (Homo sapiens, UniProt O43719)
# T4 sequence: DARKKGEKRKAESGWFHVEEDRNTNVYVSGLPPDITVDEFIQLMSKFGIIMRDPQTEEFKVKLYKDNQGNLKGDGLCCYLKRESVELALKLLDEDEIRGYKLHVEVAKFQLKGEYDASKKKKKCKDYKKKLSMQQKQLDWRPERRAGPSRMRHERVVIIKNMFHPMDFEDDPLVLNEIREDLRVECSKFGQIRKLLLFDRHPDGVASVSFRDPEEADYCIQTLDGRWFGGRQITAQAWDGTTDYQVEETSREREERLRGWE
# AKAP1 = molecular target: T5, AKAP1 (Homo sapiens, UniProt Q92667)
# T5 sequence: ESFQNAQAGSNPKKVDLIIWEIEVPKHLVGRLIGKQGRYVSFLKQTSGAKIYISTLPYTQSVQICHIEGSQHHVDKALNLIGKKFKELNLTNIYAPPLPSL
# FIR, sequence (Q9UHX1 110-559): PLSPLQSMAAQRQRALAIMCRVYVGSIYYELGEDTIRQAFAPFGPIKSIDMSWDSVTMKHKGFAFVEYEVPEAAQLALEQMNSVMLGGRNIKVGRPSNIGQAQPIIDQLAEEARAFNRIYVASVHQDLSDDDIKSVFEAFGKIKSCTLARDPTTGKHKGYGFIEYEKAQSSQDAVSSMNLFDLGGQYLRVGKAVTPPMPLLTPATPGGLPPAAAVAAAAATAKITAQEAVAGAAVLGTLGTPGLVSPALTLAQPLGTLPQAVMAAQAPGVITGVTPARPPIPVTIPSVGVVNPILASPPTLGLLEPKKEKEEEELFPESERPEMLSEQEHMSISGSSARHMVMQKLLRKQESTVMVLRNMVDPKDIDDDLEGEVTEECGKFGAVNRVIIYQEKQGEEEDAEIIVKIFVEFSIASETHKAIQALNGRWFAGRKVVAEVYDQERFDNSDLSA
# Musashi-1, sequence (O43347 1-203): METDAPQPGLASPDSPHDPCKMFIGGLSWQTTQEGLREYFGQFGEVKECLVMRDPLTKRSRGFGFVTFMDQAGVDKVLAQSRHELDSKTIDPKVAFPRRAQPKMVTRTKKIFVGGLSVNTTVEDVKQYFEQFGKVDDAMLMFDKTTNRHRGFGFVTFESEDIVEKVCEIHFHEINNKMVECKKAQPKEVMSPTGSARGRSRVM
Sequence,binding signal (Musashi-1) [fluorescence intensity],binding signal (FIR) [fluorescence intensity],binding signal (HNRNPCP5) [fluorescence intensity],binding signal (hnRNP-F) [fluorescence intensity],binding signal (IGF2BP1) [fluorescence intensity],binding signal (GRSF1) [fluorescence intensity],binding signal (hnRNP-I(3-4)) [fluorescence intensity],binding signal (ENOX2) [fluorescence intensity],binding signal (TAT-SF1) [fluorescence intensity],binding signal (AKAP1) [fluorescence intensity]
UGAGGUAGUAGGUUGUGUGGUU,1830 ± 23.3,1610 ± 121,93.8 ± 2.53,1210 ± 41.5,47.9 ± 7.33,2120 ± 63.5,945.75 ± 0.764,118 ± 1.51,184.1 ± 0.318,202 ± 12.1
CAGUGCAAUGAUGAAAGGGCAU,1460 ± 30.9,384 ± 26.4,42.4 ± 3.23,1670 ± 29.4,32.4 ± 2.43,2340 ± 154,401.7 ± 2.43,54.1 ± 16.7,90 ± 1.75,47.9 ± 2.28
UGAGGUAGUAGGUUGUAUGGUU,2400 ± 10.1,1510 ± 21.2,65.5 ± 1.7,953.1 ± 0.948,43 ± 9.13,2945 ± 11.9,934 ± 43.3,74.91 ± 0.417,116 ± 5.61,102 ± 9.24
AGAGGUAGUAGGUUGCAUAGUU,3624 ± 8.34,939 ± 116,48 ± 3.14,2388 ± 13.7,35.9 ± 7.28,4990 ± 87.4,786.56 ± 0.269,77.1 ± 15.4,125.2 ± 1.17,91.72 ± 0.827
UGAGGUAGUAGGUUGUAUAGUU,1480 ± 17,717 ± 15,24.6 ± 1.06,624 ± 22.5,26.3 ± 0.771,1790 ± 23.3,323 ± 28.7,20.7 ± 2.55,33.2 ± 1.48,
UAGCUUAUCAGACUGAUGUUGA,156 ± 11,1240 ± 132,23.4 ± 0.714,25.7 ± 1.8,23 ± 0.714,39.7 ± 8.15,230 ± 15.3,,,
